In the supplement of paper PMC10849652 one finds log2 fold change data, which are given here for 15 targets.

Common to all, as to test: log2 fold change, soluble protein after heating vs DMSO (PISA); higher = thermal stabilisation; K562 lysate, 10 uM; active = over 0.2 and 3.5 SD of the protein, either way, in both replicates (recomputed)
Compound in test [1]: C1=CC=C(C=C1)[C@H](COC2=CC3=C(C=C2)NC(=O)N3)NC(=O)C4=CC=CN(C4=O)CC5=CC(=C(C=C5)F)F
The method, boiled down:
(§1)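 Thermal stability, expressed as log-two fold change relative to solvent controls, is given from duplicates. Crude K562 extract in PBS pH 7.4 with 1 mM MgCl2, at 1 mg/mL protein, was treated with 10 μM compound for 30 min and heated in aliquots for 3 min across 48°C-58°C. After pooling, adjustment to 0.5% NP-40 at 4°C and centrifugation at 21,000xg for 90 min, supernatant protein was measured by TMTpro 16plex LC-MS/MS with channel sums equalised.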

Compound in test [2]: CC1=C(SC2=C1C(=N[C@H](C3=NN=C(N32)C)CC(=O)N)C4=CC=C(C=C4)Cl)C
The method, boiled down: as §1

Compound in test [3]: CC1=C2C(=CC=C1)N=C(N(C2=O)C3=CC=CC=C3C)CN4C=NC5=C(N=CN=C54)N
In a few lines: as §1

Compound in test [4]: Cc1sc2c(c1C)C(c1ccc(Cl)cc1)=N[C@@H](CC(=O)OC(C)(C)C)c1nnc(C)n1-2
In a few lines: as §1

Compound in test [5]: c1ccc([C@@H]2C[C@H]2NC2CCNCC2)cc1
The method, boiled down: as §1

About 8,800 targets were measured; listed, in parts, are those with a hit and a random draw of the rest. About 0.5% of all pairs of compound and target were hits. A number with no mark means an inactive call.

UniProt O76041, sequence (O76041 whole entry, looked up): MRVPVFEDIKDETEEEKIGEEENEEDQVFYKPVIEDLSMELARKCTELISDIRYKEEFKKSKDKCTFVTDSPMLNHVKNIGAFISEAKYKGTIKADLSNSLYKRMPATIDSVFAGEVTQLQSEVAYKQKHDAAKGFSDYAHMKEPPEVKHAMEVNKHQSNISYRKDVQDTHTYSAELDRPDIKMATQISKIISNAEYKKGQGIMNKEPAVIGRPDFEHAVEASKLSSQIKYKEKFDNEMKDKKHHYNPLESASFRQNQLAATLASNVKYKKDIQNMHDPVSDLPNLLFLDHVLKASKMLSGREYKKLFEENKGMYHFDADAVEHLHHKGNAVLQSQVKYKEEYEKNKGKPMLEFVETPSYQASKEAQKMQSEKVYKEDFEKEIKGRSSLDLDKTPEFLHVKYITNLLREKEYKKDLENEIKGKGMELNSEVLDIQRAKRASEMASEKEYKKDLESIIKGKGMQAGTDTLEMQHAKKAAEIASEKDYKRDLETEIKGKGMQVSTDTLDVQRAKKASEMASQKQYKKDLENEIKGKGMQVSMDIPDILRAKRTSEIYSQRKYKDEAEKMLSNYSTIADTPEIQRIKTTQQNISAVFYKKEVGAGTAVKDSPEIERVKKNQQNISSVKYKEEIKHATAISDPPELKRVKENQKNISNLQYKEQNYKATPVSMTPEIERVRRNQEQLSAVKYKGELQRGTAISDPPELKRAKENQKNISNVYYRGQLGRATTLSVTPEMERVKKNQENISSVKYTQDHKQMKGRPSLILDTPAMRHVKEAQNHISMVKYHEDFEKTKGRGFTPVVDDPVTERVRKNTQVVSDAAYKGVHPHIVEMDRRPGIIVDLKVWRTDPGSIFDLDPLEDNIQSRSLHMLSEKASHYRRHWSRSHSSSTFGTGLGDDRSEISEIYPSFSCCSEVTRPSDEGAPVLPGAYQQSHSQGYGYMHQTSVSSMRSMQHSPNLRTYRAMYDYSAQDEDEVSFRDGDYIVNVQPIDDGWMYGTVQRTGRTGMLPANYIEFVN
UniProt Q8NC60, sequence (Q8NC60 whole entry, looked up): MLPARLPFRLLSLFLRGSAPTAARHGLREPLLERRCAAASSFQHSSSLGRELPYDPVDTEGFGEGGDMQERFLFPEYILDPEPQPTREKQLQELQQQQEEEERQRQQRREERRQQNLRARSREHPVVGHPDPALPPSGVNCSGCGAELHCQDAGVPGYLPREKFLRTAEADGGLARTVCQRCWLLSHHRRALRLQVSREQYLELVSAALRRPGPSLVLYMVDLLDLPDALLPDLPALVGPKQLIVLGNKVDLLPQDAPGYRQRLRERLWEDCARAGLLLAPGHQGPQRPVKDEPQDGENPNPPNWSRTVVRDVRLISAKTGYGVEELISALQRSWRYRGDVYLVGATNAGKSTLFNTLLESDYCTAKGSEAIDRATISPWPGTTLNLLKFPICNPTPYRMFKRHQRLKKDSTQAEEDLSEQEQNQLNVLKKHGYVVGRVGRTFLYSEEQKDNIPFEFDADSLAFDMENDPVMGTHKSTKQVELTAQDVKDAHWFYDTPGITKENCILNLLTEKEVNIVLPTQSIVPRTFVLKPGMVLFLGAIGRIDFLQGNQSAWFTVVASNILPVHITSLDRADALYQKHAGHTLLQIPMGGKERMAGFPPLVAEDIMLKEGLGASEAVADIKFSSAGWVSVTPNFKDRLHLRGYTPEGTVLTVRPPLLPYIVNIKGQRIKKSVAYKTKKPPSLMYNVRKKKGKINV
UniProt Q9BWT3, sequence (Q9BWT3 whole entry, looked up): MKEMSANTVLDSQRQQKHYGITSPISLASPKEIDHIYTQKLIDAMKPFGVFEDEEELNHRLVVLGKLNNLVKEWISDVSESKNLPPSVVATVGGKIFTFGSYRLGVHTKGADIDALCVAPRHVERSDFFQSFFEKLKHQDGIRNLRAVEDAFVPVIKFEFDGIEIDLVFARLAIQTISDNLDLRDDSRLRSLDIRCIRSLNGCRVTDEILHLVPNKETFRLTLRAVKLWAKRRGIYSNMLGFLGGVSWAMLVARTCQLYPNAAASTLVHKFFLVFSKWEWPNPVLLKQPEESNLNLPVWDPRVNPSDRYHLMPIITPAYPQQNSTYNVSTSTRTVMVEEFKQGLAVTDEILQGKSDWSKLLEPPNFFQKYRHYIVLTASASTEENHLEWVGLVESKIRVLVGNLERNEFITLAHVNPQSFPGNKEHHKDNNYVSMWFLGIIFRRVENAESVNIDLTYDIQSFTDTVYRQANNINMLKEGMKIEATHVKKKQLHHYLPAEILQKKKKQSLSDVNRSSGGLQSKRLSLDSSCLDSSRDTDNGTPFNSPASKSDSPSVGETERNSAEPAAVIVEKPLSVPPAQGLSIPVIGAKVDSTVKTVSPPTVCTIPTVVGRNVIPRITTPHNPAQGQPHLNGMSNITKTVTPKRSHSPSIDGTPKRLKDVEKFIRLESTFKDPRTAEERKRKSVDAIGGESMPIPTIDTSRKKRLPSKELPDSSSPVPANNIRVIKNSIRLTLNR
UniProt P24468, sequence (P24468 whole entry, looked up): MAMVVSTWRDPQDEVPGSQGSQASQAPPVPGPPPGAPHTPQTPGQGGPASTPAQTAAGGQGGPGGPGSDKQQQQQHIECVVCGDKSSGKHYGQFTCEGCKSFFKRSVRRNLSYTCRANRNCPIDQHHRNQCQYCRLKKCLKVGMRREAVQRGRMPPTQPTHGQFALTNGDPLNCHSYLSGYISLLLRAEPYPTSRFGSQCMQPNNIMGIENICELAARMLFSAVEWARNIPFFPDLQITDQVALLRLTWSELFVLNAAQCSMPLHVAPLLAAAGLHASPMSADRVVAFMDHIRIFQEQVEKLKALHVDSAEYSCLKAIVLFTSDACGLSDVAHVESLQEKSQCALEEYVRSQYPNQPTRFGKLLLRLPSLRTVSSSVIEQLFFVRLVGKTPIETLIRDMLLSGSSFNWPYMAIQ
UniProt P22059, sequence (P22059 whole entry, looked up): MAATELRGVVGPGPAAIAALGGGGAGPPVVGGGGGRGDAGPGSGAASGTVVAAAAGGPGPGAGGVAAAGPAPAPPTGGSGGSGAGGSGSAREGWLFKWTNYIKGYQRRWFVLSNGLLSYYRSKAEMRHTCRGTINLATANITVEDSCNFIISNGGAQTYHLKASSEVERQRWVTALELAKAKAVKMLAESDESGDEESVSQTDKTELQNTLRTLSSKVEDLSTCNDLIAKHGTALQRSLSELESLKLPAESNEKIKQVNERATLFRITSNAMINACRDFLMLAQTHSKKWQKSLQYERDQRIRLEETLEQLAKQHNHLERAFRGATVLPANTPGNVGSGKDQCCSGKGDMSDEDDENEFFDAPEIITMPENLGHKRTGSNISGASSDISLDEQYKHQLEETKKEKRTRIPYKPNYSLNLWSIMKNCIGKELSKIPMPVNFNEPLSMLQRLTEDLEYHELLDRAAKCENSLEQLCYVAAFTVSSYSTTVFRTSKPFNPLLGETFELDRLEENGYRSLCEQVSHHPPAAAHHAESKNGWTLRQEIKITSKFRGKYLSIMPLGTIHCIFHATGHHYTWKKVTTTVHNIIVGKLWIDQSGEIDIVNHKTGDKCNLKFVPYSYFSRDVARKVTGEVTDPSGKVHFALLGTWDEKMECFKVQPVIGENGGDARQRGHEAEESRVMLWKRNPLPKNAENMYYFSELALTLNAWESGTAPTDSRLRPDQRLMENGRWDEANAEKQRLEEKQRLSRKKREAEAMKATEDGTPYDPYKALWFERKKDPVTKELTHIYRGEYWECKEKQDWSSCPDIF
UniProt P10244, sequence (P10244 whole entry, looked up): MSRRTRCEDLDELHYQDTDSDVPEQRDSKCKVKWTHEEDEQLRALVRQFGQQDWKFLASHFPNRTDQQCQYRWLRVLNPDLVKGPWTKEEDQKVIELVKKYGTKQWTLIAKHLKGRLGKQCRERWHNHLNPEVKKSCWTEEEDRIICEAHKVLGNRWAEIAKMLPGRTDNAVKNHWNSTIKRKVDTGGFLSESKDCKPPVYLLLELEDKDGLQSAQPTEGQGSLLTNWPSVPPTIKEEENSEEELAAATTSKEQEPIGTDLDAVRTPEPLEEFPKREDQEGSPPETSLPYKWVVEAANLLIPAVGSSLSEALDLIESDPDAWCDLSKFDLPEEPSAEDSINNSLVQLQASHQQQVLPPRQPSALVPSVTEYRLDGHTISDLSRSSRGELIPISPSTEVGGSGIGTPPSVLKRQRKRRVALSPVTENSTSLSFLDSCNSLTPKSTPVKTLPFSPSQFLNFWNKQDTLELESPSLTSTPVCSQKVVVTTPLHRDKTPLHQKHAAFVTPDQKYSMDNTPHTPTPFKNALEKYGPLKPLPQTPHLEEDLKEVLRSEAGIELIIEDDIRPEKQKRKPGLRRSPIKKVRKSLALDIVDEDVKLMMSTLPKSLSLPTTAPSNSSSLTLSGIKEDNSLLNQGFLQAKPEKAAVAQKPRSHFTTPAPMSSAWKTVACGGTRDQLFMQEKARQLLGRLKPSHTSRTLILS
UniProt O96013, sequence (O96013 whole entry, looked up): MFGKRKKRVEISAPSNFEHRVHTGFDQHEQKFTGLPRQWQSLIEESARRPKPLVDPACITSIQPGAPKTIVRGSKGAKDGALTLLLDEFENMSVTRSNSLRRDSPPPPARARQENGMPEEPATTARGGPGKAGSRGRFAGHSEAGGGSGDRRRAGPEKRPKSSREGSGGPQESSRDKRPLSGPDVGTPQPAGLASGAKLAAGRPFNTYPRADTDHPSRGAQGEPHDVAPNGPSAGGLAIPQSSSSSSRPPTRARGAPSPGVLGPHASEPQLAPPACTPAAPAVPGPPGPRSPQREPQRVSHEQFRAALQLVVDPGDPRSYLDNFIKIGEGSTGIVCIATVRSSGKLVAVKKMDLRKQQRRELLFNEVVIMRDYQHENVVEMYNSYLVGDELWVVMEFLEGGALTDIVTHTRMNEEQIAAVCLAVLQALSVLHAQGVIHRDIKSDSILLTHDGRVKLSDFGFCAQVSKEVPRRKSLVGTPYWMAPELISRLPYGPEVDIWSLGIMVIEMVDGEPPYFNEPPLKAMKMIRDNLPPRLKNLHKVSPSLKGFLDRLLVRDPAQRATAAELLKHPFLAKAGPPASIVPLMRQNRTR

Consider OAT (UniProt P04181), for which the log2 fold change in test [1] is 0.029; in test [2], 0.031; in test [3] it was 0.038; in test [4], 0.034; in test [5], -0.018.

As for NOA1 (UniProt Q8NC60), the log2 fold change in test [1] was -0.087; in test [2], 0.099; in test [3], 0.023; in test [4], -0.014; in test [5] it was -0.07.

Turning to NEBL (UniProt O76041), the log2 fold change in test [1] was -0.074; in test [2] it was 0.011; in test [3], 0.047; in test [4], 0.043; in test [5] it was 0.014.

PAPOLG (UniProt Q9BWT3): the results for the log2 fold change in test [3], in test [4] and in test [5] were 0.064, 0.074 and -0.107, respectively.

On to ORC3 (UniProt Q9UBD5), for which the log2 fold change in test [5] was -0.276.

As for OSBP (UniProt P22059), the log2 fold change in test [1] was 0.007; in test [2], 0.048; in test [3] it was 0.036; in test [4] it was -0.009; in test [5], 0.039.

On to NPLOC4 (UniProt I3L3I1), for which the log2 fold change is -0.041 in test [1], 0.2 in test [2] and -0.101 in test [4].

NR2F2 (UniProt P24468): the log2 fold change was -0.082 in test [1], -0.117 in test [2], -0.008 in test [4] and 0.082 in test [5].

On to NOCT (UniProt Q9UK39), for which the log2 fold change in test [4] is 0.021.

Consider MYBL2 (UniProt P10244), for which the results for the log2 fold change in test [3], in test [4] and in test [5] were -0.01, 0.047 and 0.326 (active), respectively.

Consider MYLK (UniProt Q15746), for which the log2 fold change was -0.038 in test [1], -0.161 in test [2], -0.008 in test [3] and 0.123 in test [5].

For the target MRPL53 (UniProt Q96EL3), the log2 fold change in test [1] is -0.056; in test [2], -0.102; in test [3], 0.079; in test [4], -0.026; in test [5], -0.093.

For NSA2 (UniProt O95478), the log2 fold change in test [1] is 0.111; in test [2] it was -0.135; in test [3], -0.018; in test [4] it was -0.042; in test [5], 0.122.

On to MYO10 (UniProt Q9HD67), for which the log2 fold change is -0.122 in test [1], 0.104 in test [2], 0.165 in test [3] and 0.024 in test [5].

Take PAK4 (UniProt O96013): the log2 fold change in test [1] is -0.06; in test [2] it was -0.03; in test [3] it was -0.018; in test [4], -0.021; in test [5], -0.14.
